Data on 15 molecules can be found in PubChem BioAssay.

Experiment [1] is described as follows: enhancers of glutamate uptake in motor neurons, MN-1 cell line (AID 1612).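 Also: tested at 1 µM final; 0% = mean of DMSO vehicle wells on each plate; positive means more glutamate uptake than control and negative means less.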 The following applies: MN-1 motor neuron cells, stronger effect = higher value.
Experiment [2] can be described thus: reducers of polyQ inclusions in PC12 cells, cell-based, NGF-treated PC12, GFPQ80 (AID 1614).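 Also: lower means fewer inclusions and 0 means no inclusions at all.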 To be noted: PC12 NGF-treated GFP-polyQ80 inclusion reduction.
A short description of experiment [3]: suppressors of polyglutamine aggregation in yeast, 75Q-TubH (AID 1616). To be noted: S. cerevisiae 75Q-TubH polyglutamine aggregation suppression; stronger effect = higher value.
A short description of experiment [4]: protection against mutant huntingtin cytotoxicity, PC12 cells, LDH release (AID 1610). The following applies: PC12 mutant huntingtin toxicity, final LDH at 4 uM, stronger effect = lower value.
A short description of experiment [5]: hESC survival regulators, cell-based (AID 493140).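 Also: cells exposed to compounds for four days before counting.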 The following applies: human embryonic stem cell survival screen; stronger effect = higher value.
Experiment [6] in a line: circadian clock period modulators, cell-based, LOPAC library, luminescence reporter (AID 2774).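 Also: values are relative to mean of DMSO wells on each plate.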 The following applies: circadian reporter cells, at 7 µM, actives lie on both sides.

Structures are written as SMILES. Inconclusive results are not listed. Activity calls are given as the source filed them. No rule for the calls is given here.

Take `O=c1cc(CO)occ1O`: in experiment [1], the glutamate uptake change was 5.22%. The inclusion score in experiment [2] is 2. This molecule yielded an aggregation suppression score in experiment [3] of 1.36.

For `Nc1ccc(C(=O)O)cc1`, the glutamate uptake change in experiment [1] came out at 15.6%. Besides, the inclusion score in experiment [2] is 2. For the same molecule, in experiment [3], the aggregation suppression score was 1.25.

For the molecule `CCOC(=O)[C@H](CCc1ccccc1)N[C@@H](C)C(=O)N1CCC[C@H]1C(=O)O`, in experiment [1], the glutamate uptake change is -6.34%. Also, the inclusion score in experiment [2] turned out to be 2. The aggregation suppression score in experiment [3] worked out at 1.1.

As for `CC(=O)OCC(COC(C)=O)OC(C)=O`, the glutamate uptake change in experiment [1] was -13.9%. The inclusion score in experiment [2] turned out to be 2. In experiment [3], this molecule displayed an aggregation suppression score of 1.25.

As to `Cc1ccc(C(=O)C(C)CN2CCCCC2)cc1` (configuration not stated), the normalised LDH release in experiment [4] was 0.861. Besides, the glutamate uptake change in experiment [1] was -0.03%. This molecule came in with an inclusion score in experiment [2] of 1.5. Moreover, in experiment [3], the aggregation suppression score worked out at 0.367.

`CC(NCCC(c1ccccc1)c1ccccc1)c1ccccc1` (configuration not stated): the normalised LDH release in experiment [4] came out at 1.14. In addition, the glutamate uptake change in experiment [1] was -8.71%. In experiment [3], this molecule returned an aggregation suppression score of 1.16. For the same molecule, the survival in experiment [5] is 3.08 (inactive).

The molecule `O=C(Nc1ccc([N+](=O)[O-])cc1Cl)c1cc(Cl)ccc1O` came in with a normalised LDH release in experiment [4] of -0.146. Besides, the glutamate uptake change in experiment [1] is -52.2%. The molecule further returned an aggregation suppression score in experiment [3] of 0.882. Besides, in experiment [6], the period change is 0.06 h (inactive). In experiment [5], the survival was 1.67 (inactive).

On to `OCc1ccccc1O`, for which the glutamate uptake change in experiment [1] worked out at 16.3%. The inclusion score in experiment [2] worked out at 2. In experiment [3], this molecule returned an aggregation suppression score of 1.11.

For `O=C1OCCN1/N=C/c1ccc([N+](=O)[O-])o1`, the glutamate uptake change in experiment [1] stood at 4.62%. The inclusion score in experiment [2] was 2. This molecule also came in with an aggregation suppression score in experiment [3] of 0.223.

On to `C[C@H]1c2cccc(O)c2C(O)=C2C(=O)[C@]3(O)C(O)=C(C(N)=O)C(=O)[C@@H](N(C)C)[C@@H]3[C@@H](O)[C@@H]21`, for which, in experiment [4], the normalised LDH release amounted to 0.903. For the same molecule, in experiment [1], the glutamate uptake change was -7.42%. The same molecule displayed an inclusion score in experiment [2] of 0.5. This molecule returned an aggregation suppression score in experiment [3] of 0.446. Besides, the period change in experiment [6] was -0.14 h (inactive).

`CC1=NN(c2ccccc2)C(=O)C1`: the glutamate uptake change in experiment [1] was -0.14%. In addition, the inclusion score in experiment [2] turned out to be 2. Also, the aggregation suppression score in experiment [3] came out at 0.985.

Consider `NC(=O)c1ccccc1O`, for which the glutamate uptake change in experiment [1] was determined as 8.07%. In experiment [2], the inclusion score is 2. The molecule further registered an aggregation suppression score in experiment [3] of 1.02.

Turning to `Nc1ccc(C(=O)O)c(O)c1`, in experiment [1], the glutamate uptake change was found to be 2.47%. This molecule also registered an inclusion score in experiment [2] of 2. For the same molecule, in experiment [3], the aggregation suppression score was found to be 1.24.

In the case of `CN(C)c1ccc(C(=C2C=CC(=[N+](C)C)C=C2)c2ccc(N(C)C)cc2)cc1`, the normalised LDH release in experiment [4] was 0.824. In addition, in experiment [1], the glutamate uptake change is -15.7%. Moreover, the aggregation suppression score in experiment [3] is -1.97.

Consider `Cc1cc(C2CCCCC2)n(O)c(=O)c1`, for which the normalised LDH release in experiment [4] was 0.668. In addition, the glutamate uptake change in experiment [1] is -12%. Moreover, the aggregation suppression score in experiment [3] was found to be 0.0349. The survival in experiment [5] is 0.667 (inactive).
